Compounds with a hit are over-represented: about 1.5% of the library has one in this group of screens.
Giardia killer – kills Giardia lamblia. activity change, % at 7.66 µM, hits read low. AID 540267. 0.15% of 340,000 active. Giardia lamblia trophozoite viability; in the data active = activity change below about -80%; inconclusive = between about -30% and that limit;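 note: parasites exposed to compound for two days anaerobically before the ATP read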
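Trophozoites 100 cells/well + cpd; 48 hrs, 37 deg C, anaerobic. ATPLite 1-Step added, 15-30 min RT, luminescence read (ATP-based viability).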
TrxR1 substrate – substrates of rat thioredoxin reductase 1; O89049; purified TrxR1 substrate turnover, NADPH consumption readout; Potency, µM (titrated, usually from 114 µM), for inactives: at the top dose activity change, negative = substrate turnover; 0.01% of 390,000 active; AID 588456; note: potency is the fitted concentration of half-maximal effect; nearly all actives have a fitted effect of over 50% in size
Target sequence (O89049 whole entry, looked up): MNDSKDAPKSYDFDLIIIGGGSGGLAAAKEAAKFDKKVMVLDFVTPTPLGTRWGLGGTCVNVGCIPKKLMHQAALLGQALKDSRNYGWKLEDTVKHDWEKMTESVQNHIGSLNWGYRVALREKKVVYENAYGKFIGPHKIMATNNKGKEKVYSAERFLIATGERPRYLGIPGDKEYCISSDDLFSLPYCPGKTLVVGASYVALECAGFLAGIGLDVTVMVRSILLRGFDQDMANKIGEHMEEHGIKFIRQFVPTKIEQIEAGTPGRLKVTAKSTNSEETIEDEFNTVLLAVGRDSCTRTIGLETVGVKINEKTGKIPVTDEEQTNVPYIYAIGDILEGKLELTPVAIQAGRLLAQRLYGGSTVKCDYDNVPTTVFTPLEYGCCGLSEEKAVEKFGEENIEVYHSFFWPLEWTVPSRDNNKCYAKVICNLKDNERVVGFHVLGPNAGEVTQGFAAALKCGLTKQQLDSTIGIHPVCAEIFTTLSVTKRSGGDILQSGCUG
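Rat TrxR1, dispensed at 90 nM, was prereduced with 400 uM NADPH (final) for 5 min at ~22 deg C, then incubated with compound 15 min before 400 uM selenite. A first-read NADPH fluorescence drop versus no-compound background flagged substrates.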
FBPA coupling cs – coupling enzyme interference in Giardia aldolase counter-screen | coupling enzyme system counterscreen, AmpLite Red fluorescence | activity change, negative = inhibition, % at 58.2 µM, hits read low | 0.67% of 290,000 active; in the data active = activity change below about -30%
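Fluorescence at 525 nm excitation and 598 nm emission measured inhibition of the coupled detection system without aldolase. Compounds (at 57.5 uM final) were preincubated 10 min at room temperature with coupling enzyme reagent before a 20 min substrate/AmpLite Red step.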
rTrxR1 inhibitor – rat TrxR1 inhibition; recombinant rTrxR1, NADPH fluorescence consumption, selenite substrate; Potency, µM (titrated, usually from 114 µM), for inactives: at the top dose activity change, negative = inhibition, actives largely listed as inhibitors; 1% of 390,000 active; AID 588453; note: potency is the fitted concentration of half-maximal effect; nearly all actives have a fitted effect of over 65% in size
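Rat TrxR1 (90 nM in the dispensed reagent) was pre-reduced with 400 uM NADPH for 5 min at room temperature, then incubated with compound for 15 min. After 400 uM selenite was added, NADPH fluorescence (Ex 340/Em 450 nm) was followed for 8 min.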
PI4K2A inh – inhibitors of human PI4K2A. Q9BTU6. purified PI4K2A, ADP-Glo luminescence, 1 h; hits give low values. activity change, negative = inhibition, % at 76.9 µM. 0.13% of 420,000 active; in the data active = activity change below about -50%; inconclusive = mostly about -30% to -49%;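 note: -100% = wells without enzyme as full effect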
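ADP-Glo luminescence measured ADP generated by PI4K2A enzyme (4 ug/mL before mixing) with 1.2 mM PI substrate (pre-mix) and 300 microM ATP (pre-mix). Tris pH7.5 buffer with MgCl2, Triton X-100; 1 h reaction at ambient temperature.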
GALK inh – galactokinase (human) inhibition; P51570; Purified GALK, Kinase-Glo residual ATP luminescence; Potency, µM (series often up to 57.5 µM), without a hit: top-dose activity change, negative = inhibition, usual class: inhibitors; 0.007% of 270,000 active; AID 1868; note: potency is the fitted concentration of half-maximal effect
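Luminescence from leftover ATP (Ultra-Glo luciferase/luciferin) served as read-out after a 1 h room-temperature reaction of 5 nM GALK with 35 uM ATP and 100 uM galactose.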
* marks the source's active call; other numbers are inactive results; ? = inconclusive; . = no result shown; ! = repeats disagree; [ ] = remark or other dose. Unless noted, calls come from the whole dose curve; as a rule, active = well fitted curve in the direction sought with a large enough effect; inconclusive = small, poorly fitted or top-dose-only effect, or another doubt; inactive = no such curve, though single readings can be large; an effect the other way counts as inactive or inconclusive. Unless noted, % is set by controls: 0 for no effect and ±100 for the full control effect.

SMILES	Giardia killer	TrxR1 substrate	FBPA coupling cs	rTrxR1 inhibitor	PI4K2A inh	GALK inh
COC(=O)C1=C(C)N(CCc2ccc(OC)c(OC)c2)C(=O)/C1=C\N(C)C	-15	4%	-9	10µM*	-1	0%
OC1(c2ccccc2)CCNCC1	.	.	.	.	2	.
CN(C)[C@@H](CCOc1cccc2ccccc12)c1ccccc1	.	.	.	.	-2	.
COC(=O)c1ccccc1NC(=S)NC(=O)c1ccc2c(c1)OCO2	-5	2%	.	8.9µM*	9	-5%
CC(=O)Nc1nonc1-c1nc2ccccc2n1CC1CC1	10	8%	-3	6%	-6	0%
Cc1ccc(/C=C/C(=O)OCC(=O)N(CC(C)C)c2c(N)n(Cc3ccccc3)c(=O)[nH]c2=O)o1	2	2%	.	-2%	-1	.
C=CCOc1c(Cl)cc(CNc2ccc(N(C)C)cc2)cc1OC	13	-10%	-79*	?	-28	-2%
CNc1ccc(Br)cc(C(=O)/C=C/c2cccc(OC)c2)c1=O	-2	-5%	-29	13µM*	-11	-3%
CCCN1CNc2c(c(=O)[nH]c(=S)n2CCc2cccc(OC)c2OC)C1	-16	-2%	.	0%	.	.
Cc1c(Cl)cccc1N1C(=O)C(N2C(=O)c3cccc([N+](=O)[O-])c3C2=O)C1c1cccs1 (centres undefined)	6	8%	-42*	25%	1	.
COC(=O)c1ccc(N2C(=O)CC(Sc3n[nH]c(C)n3)C2=O)cc1 (centres undefined)	24	-1%	-1	13µM*	-6	-2%
CC(C)Cn1c(N)c(C(=O)COC(=O)c2cc(-c3ccco3)nc3ccccc23)c(=O)n(C)c1=O	?	14%	-2	2.8µM*	-13	-1%
O=C(O)c1ccccc1C(=O)OCCc1cc2ccccc2c(=O)o1	26	-7%	.	11%[57.1 µM]	2	.
Cc1cccc2c(C(O)c3cn(C)c4ccccc34)c[nH]c12 (centres undefined)	.	-2%	.	-17%	.	.
CC(C)(C)C(=O)Nc1ccc(-c2cn3ccsc3n2)cc1	-97*	3%	3	11%[57.1 µM]	-7	0%
CC1=C(C)/C(=N\OS(=O)(=O)c2ccccc2)C=CC1=O	11	-10%	-77*	?	-20	-3%
Cc1ccc(NC(=O)CC(=O)Nc2ccc(C)cc2C)c(C)c1	1	0%	0	2%[57.1 µM]	-3	0%
O=C(CCSc1ccc(Cl)cc1)c1ccco1	34	4%	2	10µM*	-4	4%
CCOC(=O)CSc1nc2ccccc2c(=O)n1CCN1CCOCC1	-10	1%[57.1 µM]	1	-1%	1	-1%
COc1cc(/C=c2\s/c(=C(/C#N)C(=O)N3CCCC3)n(-c3ccccc3)c2=O)ccc1O	-2	-1%[57.1 µM]	0	-3%	2	3%
Cc1ccc(C)c2c1NC(C(=O)O)C1CC=CC21 (centres undefined)	-30	6%	.	3.2µM*	.	.
Cc1oc(-c2ccccc2F)nc1CS(=O)CC(=O)NC(C)C (centres undefined)	.	1%	.	40µM*	3	.
COc1ccc(C2C=C(c3ccccc3)Nc3nnnn32)cc1 (centres undefined)	-3	24%	0	20%	0	-2%
Cc1c(Cl)cnc(NC(=O)COC(=O)/C=C/c2ccco2)c1Cl	-17	0%	.	16µM*	-20	.
Cc1ccc(C(=O)Nc2nnc(S(=O)(=O)N(C)Cc3ccco3)s2)cc1	.	17%	.	45%	-3	.
SMILES	Giardia killer	TrxR1 substrate	FBPA coupling cs	rTrxR1 inhibitor	PI4K2A inh	GALK inh
Cc1ccc(S(=O)(=O)CC(=O)c2ccccc2)cc1	9	-6%	0	35µM*	3	2%
COc1ccc2cc(-c3cc(C(=O)O)c4ccccc4n3)ccc2c1	-105*	36%	6	-8%	-11	-4%
O=[N+]([O-])c1ccccc1-c1ccc(/C=N/n2cnnc2)o1	5	-6%	3	-6%	18	1%
O=C(C=Cc1ccco1)c1ccco1	-14	13%[57.1 µM]	.	14µM*	-8	.
O=[N+]([O-])c1ccc(/C=N/Nc2nc(-c3ccccc3)c3cc(Br)ccc3n2)o1	-91*	-4%	12	-5%	-2	1%
Cc1ccc(-c2c(C(=O)N/N=C/c3cccc(Cl)c3)nnn2-c2nonc2N)cc1	-11	1%	-36*	15%	-6	5%
CC(Oc1ccccc1)C(=O)Nc1nnc(S(=O)(=O)N2CCCCC2)s1 (centres undefined)	-84*	-9%	8	-13%	0	7%
O=C(Oc1ccc(=O)n(-c2ccccc2)n1)c1ccc(Cl)cc1	-15	6%[57.1 µM]	-2	?	28	3%
CCOC(=O)COc1ccccc1/C=C\[N+](=O)[O-]	-13	-2%	1	2.8µM*	19	1%
COc1ccc(/C=C2\C(=O)ON=C2c2ccccc2)cc1OC	-12	11%	-3	32µM*	-2	-5%
COc1ccccc1N1CCN(C(CNC(=O)C(=O)NCCc2ccccc2)c2cccnc2)CC1 (centres undefined)	.	11%[11.4 µM]	.	-3%	1	.
O=[N+]([O-])c1nn(-c2ccccc2)n(O)c1=NC1CCN(Cc2ccccc2)CC1	-85*	29%	-4	-50%	-2	-1%
Cc1ccc(NC2=CC(=O)C(=O)c3ccccc32)cc1	-3	1%[57.1 µM]	-56*	-1%[57.1 µM]	-66*	-1%
Cc1cccc(OCCOCCSc2ncccn2)c1	0	-2%	-3	-1%	3	-4%
Cc1cc(C(=O)N/N=C/c2ccc(Br)o2)n[nH]1	-7	-7%	-1	-31%	-1	-3%
COc1ccc(N2CC(C(=O)Nc3nnc(SCC(=O)NCc4ccco4)s3)CC2=O)cc1 (centres undefined)	2	6%	.	?	-13	-6%
COc1cc2nc(N3CCN(c4cc(C)ccc4C)CC3)nc(N)c2cc1OC	?	11%	-3	15%	0	-1%
O=C1C=CC(=O)N1c1ccccn1	-8	21%	.	?	3	.
CCOc1ccccc1CNc1ccc(O)cc1	-7	-7%	-39*	?	-27	0%
CCOc1cc(/C=C(\C#N)C(=O)Nc2ccccn2)ccc1O	-16	-1%	0	25µM*	10	-3%
COc1cc(Nc2ccc(C)cc2)c([N+](=O)[O-])nc1[N+](=O)[O-]	?	-12%	-1	4.5µM*	1	-2%
c1ccc2oc(CCc3nc4ccccc4o3)nc2c1	-5	-1%	4	-11%	5	3%
